Laboratory results reported in the antibiotic and cytotoxicity screens of Wong et al. (2023).
Out of some 39,000 compounds screened, about 3,300 (8.5%) were called active. What follows is part of a selection rich in actives, with near analogues and random picks from the rest.

These compounds were tested on HepG2 (assay: cytotoxicity call (relative viability < 0.9)). Settings: 10 µM.
For `COc1cccc(S(=O)(=O)N(C)C[C@@H]2Oc3ncc(-c4ccc(F)cc4)cc3C(=O)N([C@H](C)CO)C[C@@H]2C)c1`, the cytotoxicity call was “inactive”. For `C[C@H]1CN([C@@H](C)CO)C(=O)CCCn2nncc2CO[C@H]1CN(C)S(=O)(=O)c1ccc(C#N)cc1`, the cytotoxicity call was “inactive”. `C[C@H](CO)N1C[C@H](C)[C@H](CN(C)C(=O)C2CCCCC2)OCCCC[C@H](C)Oc2ccc(NC(=O)c3ccccc3)cc2C1=O` was tested, and the cytotoxicity call was “inactive”. With `CCOC(=O)[C@H]1C/C=C/C[C@H](C(=O)OCC)C(=O)O[C@H]2[C@@H](OC)O[C@H](CO)[C@@H](OC(=O)Nc3ccc4c(c3)OCO4)[C@@H]2OC1=O` the cytotoxicity call was “active”. With `CCCCCCCCCCCCCCCCCCCCCCO` the cytotoxicity call was “active”. In the case of `C[C@@H]1CCCCO[C@@H](CN(C)C(=O)Nc2cccc3ccccc23)[C@@H](C)CN([C@H](C)CO)C(=O)c2cc(NC(=O)c3ccncc3)ccc2O1`, the cytotoxicity call is reported as “inactive”. `CC(=O)[C@@H](OC(=O)CS(C)(=O)=O)C(=O)NCc1ccccc1` was tested, and the cytotoxicity call was “inactive”. `O=C(N/N=C/[C@H](O)[C@@H](O)[C@@H](O)[C@H](O)C(=O)O)c1ccccn1` was tested, and the cytotoxicity call was “inactive”. With `CC(C)N1C[C@@H](CN(C)Cc2ccc(Oc3ccccc3)cc2)Oc2c(NC(=O)c3ccncc3)cccc2C1=O` the cytotoxicity call was “active”. For `C[C@H]1CN([C@@H](C)CO)C(=O)c2cc(NC(=O)Nc3cccc4ccccc34)ccc2O[C@H]1CN(C)Cc1ccc(-c2ccccc2)cc1`, the cytotoxicity call was “inactive”. For `C[C@H]1CCCCO[C@H](CN(C)S(=O)(=O)c2ccc(Cl)cc2)[C@@H](C)CN([C@@H](C)CO)C(=O)c2cc(NC(=O)CCC(F)(F)F)ccc2O1`, the cytotoxicity call was “active”. For `C[C@H](CO)N1C[C@H](C)[C@H](CN(C)S(=O)(=O)c2ccc(Cl)cc2)OCCCC[C@H](C)Oc2ccc(NS(=O)(=O)c3cccs3)cc2C1=O`, the cytotoxicity call was “inactive”. With `C[C@H]1CCCCO[C@@H](CN(C)C(=O)Nc2ccc(C(F)(F)F)cc2)[C@@H](C)CN([C@@H](C)CO)C(=O)c2cc(NS(=O)(=O)c3cn(C)cn3)ccc2O1` the cytotoxicity call was “inactive”. For `C[C@@H]1CN([C@@H](C)CO)C(=O)Cc2cc(NS(=O)(=O)c3ccc(F)cc3)ccc2O[C@H]1CN(C)CC1CC1`, the cytotoxicity call was “inactive”. With `C[C@H](CO)N1C[C@H](C)[C@@H](CN(C)C(=O)Nc2cccc(Cl)c2Cl)OCc2ccccc2-c2c(n(C)c3ccccc23)C1=O` the cytotoxicity call was “active”. `c1ccc2[nH]c(-c3ccncc3)nc2c1` was tested, and the cytotoxicity call was “inactive”. For `C[C@@H]1CCCCO[C@H](CN(C)Cc2ccc(C(F)(F)F)cc2)[C@@H](C)CN([C@H](C)CO)C(=O)c2cc(NC(=O)NC3CCCCC3)ccc2O1`, the cytotoxicity call was “active”. `CN1C(=O)[C@@H]2CN(c3ncccn3)C[C@@H]2C12CCN(S(C)(=O)=O)CC2` was tested, and the cytotoxicity call was “inactive”. For `CNC[C@@H]1Oc2cc(C#CC(C)(C)O)ccc2S(=O)(=O)N([C@@H](C)CO)C[C@@H]1C`, the cytotoxicity call was “inactive”. `C[C@H](CO)N1C[C@H](C)[C@@H](CN(C)C(=O)c2ccccc2)OCCCC[C@H](C)Oc2ccc(NC(=O)CCC(F)(F)F)cc2C1=O` was tested, and the cytotoxicity call was “inactive”. For `COc1cccc(C#Cc2cnc3c(c2)C(=O)N([C@@H](C)CO)C[C@@H](C)[C@H](CN(C)C(=O)C2CCC2)O3)c1`, the cytotoxicity call was “inactive”. For `C[C@@H]1CN([C@@H](C)CO)C(=O)Cc2cc(NC(=O)Nc3ccccc3)ccc2O[C@@H]1CN(C)Cc1ccc(C(=O)Nc2ccccc2N)cc1`, the cytotoxicity call was “inactive”. `Cc1noc(C)c1S(=O)(=O)Nc1ccc2c(c1)C(=O)N([C@@H](C)CO)C[C@@H](C)[C@@H](CN(C)S(=O)(=O)c1ccc(F)cc1)O2` was tested, and the cytotoxicity call was “inactive”. `C[C@H](CO)N1C[C@H](C)[C@@H](CN(C)Cc2ccc(Oc3ccccc3)cc2)Oc2ccc(NS(=O)(=O)c3cccs3)cc2CC1=O` was tested, and the cytotoxicity call was “inactive”. For `Cc1noc(C)c1S(=O)(=O)Nc1ccc2c(c1)C(=O)N([C@H](C)CO)C[C@@H](C)[C@@H](CN(C)Cc1ccc3c(c1)OCO3)O2`, the cytotoxicity call was “inactive”. With `Cc1ccc(S(=O)(=O)Nc2ccc3c(c2)C(=O)N([C@H](C)CO)C[C@H](C)[C@@H](CN(C)Cc2ccc(Cl)c(Cl)c2)OCCCC[C@@H](C)O3)cc1` the cytotoxicity call was “inactive”. For `Cc1ccc(S(=O)(=O)Nc2ccc3c(c2)C(=O)N([C@H](C)CO)C[C@H](C)[C@H](CN(C)C(=O)Nc2cccc4ccccc24)OCCCC[C@H](C)O3)cc1`, the cytotoxicity call was “active”. `Cc1noc(C)c1NC(=O)Nc1ccc2c(c1)C(=O)N([C@H](C)CO)C[C@H](C)[C@H](CN(C)C(=O)Nc1ccc(C(F)(F)F)cc1)OCCCC[C@H](C)O2` was tested, and the cytotoxicity call was “inactive”. For `O=C(C[C@@H]1CC[C@H]2[C@@H](COC[C@@H](O)CN2S(=O)(=O)c2cccc(Cl)c2)O1)N1CCOCC1`, the cytotoxicity call was “inactive”. For `C[C@H](CO)N1C[C@H](C)[C@H](CN(C)C(=O)Nc2ccccc2)OCCCC[C@H](C)Oc2ccc(NC(=O)CCC(F)(F)F)cc2C1=O`, the cytotoxicity call was “inactive”. In the case of `C[C@@H]1CN([C@@H](C)CO)C(=O)c2cc(NS(=O)(=O)c3cccs3)ccc2O[C@H]1CN(C)Cc1ccc(Cl)c(Cl)c1`, the cytotoxicity call is reported as “inactive”. `COc1ccccc1S(=O)(=O)N[C@@H]1CC[C@@H](CCNC(=O)C2CC2)O[C@H]1CO` was tested, and the cytotoxicity call was “inactive”. For `Cc1ccc(S[C@]2(C(=O)NC3CC3)CC(=O)N(C3Cc4ccccc4C3)[C@@H]2c2ccc(CO)cc2I)cc1`, the cytotoxicity call was “inactive”. For `CC(/C=C/C(=O)NO)=C\c1ccccc1OCc1cn(C[C@@H]2CCCN2S(=O)(=O)c2ccc(C)cc2)nn1`, the cytotoxicity call was “active”. With `COc1ccc2c3c([nH]c2c1)[C@H](CO)N(CC1CCCCC1)C[C@]13CN(C1)C(=O)Nc1cccc(c1)F` the cytotoxicity call was “inactive”. In the case of `O=C1O[C@@H](c2ccccc2)[C@@H](c2ccccc2)N2[C@@H](c3ccc(O)cc3)[C@]3(C(=O)Nc4ccccc43)[C@@H](C(=O)Nc3nc4ccccc4s3)[C@H]12`, the cytotoxicity call is reported as “inactive”. `C[C@H]1CCCCO[C@@H](CN(C)C(=O)Nc2cccc3ccccc23)[C@@H](C)CN([C@@H](C)CO)C(=O)c2cc(NS(=O)(=O)c3ccc(F)cc3)ccc2O1` was tested, and the cytotoxicity call was “inactive”. For `C[C@H](CO)N1C[C@H](C)[C@@H](CN(C)Cc2ccc(C(=O)O)cc2)OCCCC[C@H](C)Oc2ccc(NS(=O)(=O)c3ccccc3)cc2C1=O`, the cytotoxicity call was “inactive”. In the case of `CCN([NH2+][O-])c1ccc(O)c(O)c1`, the cytotoxicity call is reported as “inactive”. With `C[C@H](CO)N1C[C@H](C)[C@@H](CN(C)C(=O)Nc2ccc(C(F)(F)F)cc2)Oc2ccc(NS(=O)(=O)c3ccc(F)cc3)cc2C1=O` the cytotoxicity call was “inactive”. For `Cc1ccc(S(=O)(=O)N2C[C@H](O)COC[C@@H]3O[C@@H](CC(=O)N[C@@H]4CCN(Cc5ccccc5)C4)CC[C@H]32)cc1`, the cytotoxicity call was “inactive”. `NCC[C@H]1CC[C@H](NC(=O)Nc2ccc(F)cc2)[C@H](CO)O1` was tested, and the cytotoxicity call was “inactive”. For `CC(C)c1ccc2c(ccc[n+]2C)c1`, the cytotoxicity call was “inactive”. `COc1ccccc1[C@@H](NC(=O)C1CCN(Cc2ccc(Oc3ccccc3)cc2)CC1)c1ccccn1` was tested, and the cytotoxicity call was “inactive”. For `O=C(C[C@H]1C=C[C@H](NC(=O)c2ccc(F)cc2)[C@H](CO)O1)NCc1ccncn1`, the cytotoxicity call was “inactive”. `CC(C)NC(=O)Nc1ccc2c(c1)C(=O)N([C@@H](C)CO)C[C@@H](C)[C@H](CN(C)C(=O)Nc1ccc(C(F)(F)F)cc1)OCCCC[C@@H](C)O2` was tested, and the cytotoxicity call was “active”. In the case of `C[C@@H]1CN([C@@H](C)CO)C(=O)c2cccc(NC(=O)Nc3ccc(C(F)(F)F)cc3)c2O[C@@H]1CN(C)Cc1ccc(Oc2ccccc2)cc1`, the cytotoxicity call is reported as “active”. With `C[C@@H]1CN([C@@H](C)CO)C(=O)c2cc(NC(=O)Nc3ccc(C(F)(F)F)cc3)ccc2O[C@@H]1CN(C)Cc1ccc2c(c1)OCO2` the cytotoxicity call was “active”. In the case of `O=C1N[C@@H](CC(=O)N2CCN(CCc3ccncc3)CC2)C(=O)Nc2ccccc21`, the cytotoxicity call is reported as “inactive”. `COCC(=O)N1CC[C@@H](O)[C@@H]1Cc1cnn(C)c1` was tested, and the cytotoxicity call was “inactive”. `CC(/C=C/C(=O)NO)=C\c1ccccc1OCc1cn(CC(=O)N2CCN(c3ccccc3)CC2)nn1` was tested, and the cytotoxicity call was “inactive”. For `CC1(C)OC(=O)N(CCCC(=O)O)[C@@]1(C)O`, the cytotoxicity call was “inactive”. With `CCCNC(=O)Nc1ccc2c(c1)C(=O)N(C)C[C@@H](OC)[C@@H](C)CN(C(=O)C1CCOCC1)[C@H](C)CO2` the cytotoxicity call was “inactive”. `C[C@@H]1CCCCO[C@@H](CN(C)C(=O)c2ccncc2)[C@H](C)CN([C@@H](C)CO)C(=O)c2cc(NS(C)(=O)=O)ccc2O1` was tested, and the cytotoxicity call was “inactive”. With `C[C@@H]1CN([C@@H](C)CO)C(=O)c2cc(NC(=O)C3CC3)ccc2O[C@@H]1CN(C)S(=O)(=O)c1cn(C)cn1` the cytotoxicity call was “inactive”. In the case of `O=C(C1=C[C@@H](C2CC2)C[C@@H](OCc2ccc(CO)cc2)O1)N1CCN(Cc2ccc3c(c2)OCO3)CC1`, the cytotoxicity call is reported as “inactive”. For `O=C(C[C@@H]1CC[C@H]2[C@@H](COC[C@H](O)CN2Cc2cc(F)ccc2F)O1)N[C@H]1CCN(Cc2ccccc2)C1`, the cytotoxicity call was “inactive”. For `NCc1cn(-c2ccccc2)nc1C12CC3CC(CC(C3)C1)C2`, the cytotoxicity call was “active”. For `CN1CCN(C(=O)C[C@@H]2CC[C@@H]3[C@@H](COc4ccc(NC(=O)c5cscn5)cc4C(=O)N3C)O2)CC1`, the cytotoxicity call was “inactive”. For `Cc1noc(C)c1S(=O)(=O)Nc1ccc2c(c1)CC(=O)N([C@H](C)CO)C[C@H](C)[C@H](CN(C)Cc1ccc(Oc3ccccc3)cc1)O2`, the cytotoxicity call was “inactive”. For `C[C@@H]1CN([C@H](C)CO)C(=O)c2cc(NC(=O)CCC(F)(F)F)ccc2O[C@H]1CN(C)Cc1ccc(Oc2ccccc2)cc1`, the cytotoxicity call was “inactive”. For `COCCNC(=O)C[C@@H]1CC[C@@H]2[C@H](COC[C@@H](O)CN2C(=O)Nc2ccccc2OC)O1`, the cytotoxicity call was “inactive”. In the case of `Cc1noc(C)c1NC(=O)Nc1ccc2c(c1)C(=O)N([C@H](C)CO)C[C@@H](C)[C@H](CN(C)Cc1ccc(C(F)(F)F)cc1)O2`, the cytotoxicity call is reported as “inactive”.
